tim23-1 inh: growth inhibitors of tim23-1 mutant yeast | S. cerevisiae tim23-1 growth, BacTiter-Glo luminescence, 24 h | inhibition, % at 20 µM | 1.3% of 330,000 active | AID 463212;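 active = growth inhibition of the mutant yeast at or above 50%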;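 note: temperature-sensitive mutant grown at 25 °C; plate controls were DMSO-treated mutant yeast for no effect and medium wells lacking yeast for full effect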
TIM10 inh: inhibits growth of TIM10 yeast strain. AID 463195. S. cerevisiae TIM10 strain growth, BacTiter-Glo luminescence, 24 h. 1.4% of 330,000 active. inhibition, % at 10 µM;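 active = inhibition of 40% or more at the single tested concentration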;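 note: wild-type TIM10 isogenic control strain grown at permissive 25 °C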
NLRP3 yeast inh: blocks the NALP3 inflammasome reconstituted in yeast; inhibition, % at 10 µM; 0.39% of 330,000 active; Yeast reconstituted NLRP3/ASC/caspase-1, beta-gal luminescence, 24 h;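 active = inhibition of 50% or more; inactive = inhibition below 50%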;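 note: plate controls were induced DMSO wells for no effect and uninduced yeast grown without galactose for full effect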
PfHsp90 yeast 2: reduces growth (ATP signal) of yeast expressing P. falciparum Hsp90 | inhibition, % at 9.4 µM | 0.32% of 310,000 active | S. cerevisiae expressing PfHsp90, BacTiter-Glo ATP, 48 h; yeast lacking PDR1 and PDR3 efflux regulators;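 active = every replicate shows inhibition above about 80%, whatever the replicate mean, limit read from the data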;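 note: 0% = DMSO neutral controls and 100% = 20 µM radicicol positive controls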
tim10-1 inh: tim10-1 yeast growth inhibition; S. cerevisiae tim10-1 ts strain growth, BacTiter-Glo, 24 h; inhibition, % at 20 µM; 2.2% of 330,000 active; AID 463190;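 active = inhibition of at least 40%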;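 note: mutant grown at 25 °C; 0% = DMSO wells with yeast and 100% = wells holding no yeast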
NALP3 confirm: confirmation of NALP3 inhibitors in yeast. shares compounds with NLRP3 yeast inh. 81% of 1,300 active. inhibition, % at 10 µM. yeast expressing human NALP3, luminescence; in the data active = inhibition above about 48%
Casp1-ASC yeast: active in yeast caspase-1-ASC counter-screen for NALP3 inhibitors; inhibition, % at 10 µM; shares compounds with NLRP3 yeast inh; AID 488784; 66% of 1,000 active; yeast expressing Caspase-1-ASC, luminescence counter screen
NALP3 yeast rt: confirmation retest of NALP3 inhibitors in yeast | shares compounds with NLRP3 yeast inh | yeast expressing human NALP3, luminescence read-out | inhibition, % at 10 µM | 53% of 1,000 active
The depositor's hits bear a star; x = not tested or not shown. An excerpt weighted towards active compounds, which were near 3.7% of everything screened. Cut-off read from the data, not from the text of the source, unless noted: active = inhibition above about 50%; inactive = the rest.

SMILES | tim23-1 inh | TIM10 inh | NLRP3 yeast inh | PfHsp90 yeast 2 | tim10-1 inh | NALP3 confirm | Casp1-ASC yeast | NALP3 yeast rt
COc1ccc2cc1Oc1ccc(cc1)C[C@H]1c3c(cc(OC)c4c3Oc3c(ccc5c3[C@H](C2)N(C)CC5)O4)CCN1C | -43.1 | -12.6 | 68.6* | 13.7 | -36.5 | 53.0* | 57.2* | 69.4*
Fc1cccc(/C=N/Nc2nncc3ccccc23)c1 | 18.1 | 17.7 | 56.6* | 11.5 | 10.5 | 63.2* | 44.4 | 38.0
CN(C)/C=C/C(=O)c1ccc2noc(-c3ccccc3)c2c1 | 24.6 | 19.5 | 21.1 | 105.5* | 32.2 | x | x | x
O=S(=O)(c1ccc(Cl)cc1)n1ccc2cccnc21 | 16.9 | -7.0 | 61.5* | x | -4.3 | 61.4* | 56.2* | 41.5
NCCc1nnc(SCc2ccccc2)o1 | 2.9 | -9.2 | 61.4* | 28.7 | 7.1 | 74.8* | 60.6* | 61.0*
O=C(COC(=O)c1ccc([N+](=O)[O-])o1)NCc1ccc(F)cc1 | -47.3 | -210.7 | 14.1 | -28.5 | -180.7 | x | x | x
O=C(Nc1ccccc1)Nc1ccc(Cl)c([N+](=O)[O-])c1 | 2.1 | 9.2 | 15.6 | 0.5 | 11.8 | x | x | x
CC(Oc1ccccc1)C(=O)Nc1cc(Cl)ccc1-n1cncn1 (stereo not given) | 14.5 | -6.3 | 56.9* | x | 11.5 | 58.7* | 52.3* | 46.0
O=C(CNS(=O)(=O)c1ccccc1)OCC(=O)c1c[nH]c2ccccc12 | -5.9 | 5.9 | 19.7 | 6.9 | -3.5 | x | x | x
O=C(O)c1ccc(-n2nc(C(F)(F)F)c3c2-c2ccoc2CC3)cc1 | 14.2 | 2.7 | -4.2 | x | 15.9 | x | x | x
O=C(O)/C=C/c1ccccc1Oc1ccc(Cl)cc1Cl | 9.3 | 4.0 | -26.9 | -32.4 | 19.2 | x | x | x
N#Cc1nc(COc2ccccc2)oc1N1CCCCC1 | 23.8 | -9.5 | 61.6* | -5.3 | 22.2 | 70.2* | 59.8* | 48.1
COc1cc(NC(=O)c2ccc(CNc3c(N4CCOCC4)c(=O)c3=O)cc2)cc(OC)c1 | -10.5 | 3.2 | 13.1 | 17.5 | -3.1 | x | x | x
Cc1ccc(C)c(SCC(=O)N(C)CC(=O)Nc2ccc(N3CCOCC3)cc2)c1 | 2.6 | 4.3 | 8.9 | 22.3 | 11.1 | x | x | x
NC(=O)COc1ccc(/C=N/NS(=O)(=O)c2ccccc2)cc1 | -4.0 | 3.2 | 1.8 | -4.3 | 1.7 | x | x | x
CCCc1ncc(CN2CCC(C(=O)Nc3cccc(-c4cscn4)c3)CC2)cn1 | 8.4 | 7.5 | 11.8 | 23.4 | -8.1 | x | x | x
COc1cc(C)c(S(=O)(=O)N2CCCC2)cc1C | 19.4 | -10.2 | 77.0* | 24.2 | 3.4 | 83.1* | 86.7* | 64.8*
O=C(NNC(=O)c1ccccc1F)c1ccc(Cl)c(S(=O)(=O)N2CCOCC2)c1 | 2.7 | 6.1 | 15.9 | 14.1 | -8.6 | x | x | x
Cc1c(/C(Cc2ccccc2)=N/O)c2ccccc2n1C | 16.1 | -0.3 | 56.4* | -1.4 | 9.9 | 60.8* | 51.5* | 52.8*
O=C(N/C(=C\c1ccc([N+](=O)[O-])cc1)C(=O)N1CCCCC1)c1ccccc1 | 21.7 | 0.8 | -3.4 | -14.0 | 27.7 | x | x | x
CC(C)(C)c1ccc(C(=O)Nc2cccc(-n3cnnn3)c2)cc1 | 44.6 | 21.0 | 52.3* | 3.2 | 28.2 | 65.0* | 58.1* | 26.6
CCCCCCOc1ccc(N2C(=O)CC(N3CCN(CCN=CC4=C(O)CC(C)(C)CC4=O)CC3)C2=O)cc1 (stereo not given) | 19.2 | 22.1 | 35.7 | 23.5 | 32.2 | x | x | x
CCn1c(C)csc1=NC(=O)c1ccccc1 | 25.4 | 18.0 | 53.4* | 25.0 | -27.0 | 60.6* | 47.9 | 43.7
NC(=O)c1c(NC(=O)c2cnccn2)sc2c1CCCC2 | 18.1 | 15.0 | 21.8 | 2.9 | 27.2 | x | x | x
Cc1ccc(N(C(=O)Cc2c[nH]c3ccccc23)C(C(=O)NC2CCCCC2)c2ccco2)cc1 (stereo not given) | 7.4 | 26.9 | -1.5 | 24.9 | 16.3 | x | x | x
SMILES | tim23-1 inh | TIM10 inh | NLRP3 yeast inh | PfHsp90 yeast 2 | tim10-1 inh | NALP3 confirm | Casp1-ASC yeast | NALP3 yeast rt
CCc1cc2cc(C)ccc2nc1SCC(=O)NC1CCCC1 | 6.4 | 4.7 | 53.8* | 10.7 | -16.5 | 62.1* | 35.4 | 31.5
CN(C)c1oc(/C=C/c2ccccc2)nc1C#N | 20.6 | 14.7 | 53.8* | 31.7 | -0.6 | 42.1 | 56.9* | 50.3*
CC(=O)Nc1ccc(Nc2nc(-c3sc(C)nc3C)cs2)cc1 | 10.8 | 4.6 | 15.9 | 1.2 | 2.9 | x | x | x
CCSc1nnc(NC(=O)C2CCCCC2)s1 | 7.4 | 6.1 | 61.2* | 16.0 | 5.1 | 79.1* | 67.0* | 61.1*
Cc1cccc(C)c1OCC(=O)Nc1cccc(S(=O)(=O)N2CCCC2)c1 | 39.3 | 28.5 | -12.5 | x | 38.7 | x | x | x
C(=C\n1nnc2ccccc21)/c1ccccn1 | 15.0 | -5.0 | 53.1* | 4.0 | -13.8 | 71.4* | 36.9 | x
CC(C)CCNC(=O)c1ccc(-c2ccccc2)cc1 | 21.9 | 13.1 | 52.1* | x | 15.1 | 61.0* | 47.1 | 36.0
Cc1ccccc1NC(=O)Nc1ccccn1 | 4.5 | -4.8 | 52.9* | -25.4 | -20.4 | 68.5* | 46.8 | 33.1
Cc1cc(C)c2c(N)c(-c3nc4ccccc4[nH]3)sc2n1 | 34.7 | 19.2 | 50.1* | 2.9 | -1.3 | 61.9* | 37.0 | 41.0
Clc1cccc(Nc2ncnc3c2cnn3-c2ccccc2)c1 | 15.3 | -19.4 | 53.1* | 12.1 | 27.8 | 60.8* | 45.9 | 48.0
CN1CCS/C1=C/C=C1\SC(=S)N(CC(=O)O)C1=O | 4.9 | 9.9 | 20.6 | 9.2 | 8.7 | x | x | x
CSc1nnc(NC(=O)C2CCCCC2)s1 | 9.1 | -6.0 | 55.0* | 2.5 | -6.7 | 74.6* | 58.5* | 38.2
CC(NC(=O)/C(C#N)=C/c1ccc(N2CCOCC2)cc1)c1ccccc1 (stereo not given) | 32.9 | 21.8 | 23.9 | -78.3 | 17.6 | x | x | x
CS(=O)(=O)c1nc(S(=O)(=O)c2ccc(Cl)cc2)c(NCCN2CCOCC2)s1 | 0.8 | -3.2 | 1.4 | 12.0 | -2.3 | x | x | x
FC(F)(F)c1cc(-c2ccco2)nc(NCc2ccccc2)n1 | 21.5 | -6.4 | 12.5 | x | 10.1 | x | x | x
CCCCCCCCC(NC(=O)c1ccc(C#N)cc1)C(=O)NCCC (stereo not given) | 12.6 | 6.4 | -1.5 | 4.4 | 14.6 | x | x | x
COc1ccc(C2=NN(C(=S)Nc3ccccc3)C(c3ccccc3)C2)cc1 (stereo not given) | 27.7 | 37.2 | 17.6 | -18.8 | 36.5 | x | x | x
O=C(Cc1ccc(Cl)cc1)N1CCc2ccccc2C1 | 12.8 | 4.8 | 52.7* | 11.0 | 12.3 | 32.4 | x | x
CCCCOc1ccc(C(=O)Oc2ccc(C)nc2)cc1 | 31.9 | 20.8 | 79.6* | -17.3 | 30.2 | 86.7* | 92.4* | 83.8*
CCN1CCN(c2nnc(-c3ccccc3)c3ccccc23)CC1 | -2.5 | 11.4 | 5.0 | -14.6 | -4.6 | x | x | x
COc1ccccc1-c1noc2ncnc(Nc3cccc(C)c3)c12 | -1.1 | -10.4 | 64.3* | -0.3 | 11.7 | 70.7* | 59.8* | 39.8
COc1ccc(/C=C/C(=O)O/N=C(\N)c2cccnc2)cc1OC | 13.4 | -7.7 | 12.4 | -32.7 | 6.2 | x | x | x
NCCc1nnc(SCc2ccccc2F)o1 | 1.2 | 3.6 | 62.8* | 6.6 | 8.6 | 74.4* | 68.5* | 69.5*
CCOc1cc(C)c(S(=O)(=O)N2CCCCC2)cc1C | 12.7 | -11.8 | 74.3* | 12.2 | -1.9 | 75.7* | 79.8* | 65.3*
Cn1c(=O)c(C(=O)NNC(=O)c2ccccc2Cl)c(O)c2ccccc21 | 42.9 | 34.8 | 65.9* | -24.8 | 19.2 | 80.2* | 53.5* | 61.4*
COc1cccc(-c2sc3ccccc3c2-c2ccc(OCCN3CCCC3)cc2)c1 | 16.8 | -25.9 | 34.1 | 21.6 | 3.7 | x | x | x
CCn1c(=O)c(C(=O)NNC(=O)c2ccc(Cl)cc2Cl)c(O)c2ccccc21 | 34.5 | 14.3 | 54.8* | 9.0 | -28.1 | 74.8* | 21.4 | 25.1
